This note sets out measurements from PubChem BioAssay.

Each structure is given as a SMILES string. Active and inactive are the calls of the source. Unless noted, the rule behind the calls is not given here.

The test system of assay [1] is XIP peptide (Xip251-270) binding. The experiment in a line: XIP fragment 251-270 binding compounds – biochemical, small-molecule microarray, fluorescence 635/667 nm, 0.1 µg/mL protein, primary screen (AID 1182). Particulars: fluorescent protein binding, 635 nm, higher = more signal, called active from +8 up or from −8 down.
Assay [2] has as its system XIP peptide (Xip251-270). Briefly: compounds binding XIP fragment 251-270 – biochemical, small-molecule microarray, fluorescence 635/667 nm, 0.5 µg/mL protein, primary screen (AID 1183). Particulars: fluorescence 635 nm, higher = more signal.
The nature of assay [3]: blood-stage malaria parasite viability loss – strain 3D7, DAPI fluorescence, 100 nL, primary screen (AID 1184).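 Note: parasites grown inside human red blood cells in medium with human serum.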 Particulars: P. falciparum 3D7 growth, 3 d, higher = more signal.
The target of assay [4] is Homeobox protein Hox-A13 (Mus musculus) (UniProt Q62424). The experiment in a line: disruptors of Hoxa13 oligonucleotide interaction – biochemical, fluorescence polarization, labeled oligonucleotide, primary screen (AID 1185). Particulars: Hoxa13:DNA binding, 15 min, higher = more signal, called active from +8 up or from −8 down.
Assay [5] is described as follows: blockers of DNA damage checkpoint Chk1 activation – imaging, HeLa, hydroxyurea, phospho-Chk1 antibody, percent positive cells, primary screen (AID 1186). Particulars: hydroxyurea-induced phospho-Chk1 immunofluorescence imaging, higher = more signal.
Assay [6] can be described thus: blockers of DNA damage checkpoint Chk1 activation – imaging, HeLa, hydroxyurea, phospho-Chk1 nuclear intensity, primary screen (AID 1187). Particulars: hydroxyurea-induced phospho-Chk1 immunofluorescence imaging, higher = more signal.

Chain of Homeobox protein Hox-A13 (Mus musculus) (Q62424 whole entry, looked up): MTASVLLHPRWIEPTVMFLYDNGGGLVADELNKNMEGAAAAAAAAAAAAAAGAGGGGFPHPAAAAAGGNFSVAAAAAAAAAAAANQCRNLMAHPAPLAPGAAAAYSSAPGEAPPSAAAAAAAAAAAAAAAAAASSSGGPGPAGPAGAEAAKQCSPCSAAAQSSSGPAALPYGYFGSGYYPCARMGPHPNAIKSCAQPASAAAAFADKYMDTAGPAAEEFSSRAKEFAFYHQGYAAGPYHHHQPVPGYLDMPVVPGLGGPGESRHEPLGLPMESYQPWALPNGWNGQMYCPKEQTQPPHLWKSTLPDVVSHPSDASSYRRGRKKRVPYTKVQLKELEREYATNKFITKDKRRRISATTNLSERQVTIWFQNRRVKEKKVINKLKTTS

Take `C[n+]1ccc(CCCO)cc1`: the composite z-score is 0.955 (inactive) in assay [1] and 1.02 in assay [2]. In addition, the z-score in assay [3] was -1.21; in assay [4] it was -2.17 (inactive); in assay [5], -0.0124 (inactive); in assay [6], 0.102 (inactive).
Consider `O=C(N1CCCCC1)[C@@]1(Cc2ccccc2)COC(c2ccc(OCCCO)cc2)=N1`, for which the composite z-score in assay [1] is 1.07 (inactive); in assay [2], 0.819. In addition, the z-score in assay [3] is -1.77; in assay [4], -5.09 (inactive); in assay [5] it was -0.542 (inactive); in assay [6], -0.344 (inactive).
On to `O=C1NC(=O)C2C1C=CC(C(O)c1ccc(Br)cc1)N2Nc1ccccn1` (stereo unspecified), for which the composite z-score was 0.623 (inactive) in assay [1] and 0.883 in assay [2]. Besides, the z-score in assay [3] is 0.284; in assay [4] it was -0.555 (inactive); in assay [5], 0.48 (inactive); in assay [6] it was 0.784 (inactive).
In the case of `COc1ccc([Si](C)(C)[C@H]2[C@H](CCn3cc([C@H](O)c4ccccc4)nn3)O[C@@]3(C(=O)N(Cc4cccc(N5C(=O)c6cccc7cccc5c67)c4)c4ccccc43)[C@@H]2C)cc1`, the composite z-score in assay [1] is 0.75 (inactive); in assay [2], 0.141. Moreover, the z-score in assay [3] was -0.989; in assay [4] it was -2.01 (inactive); in assay [5], 0.169 (inactive); in assay [6], -0.656 (inactive).
In the case of `COC(=O)[C@@]1(Cc2ccccc2)[C@H]2c3cc(C(=O)N4CCCC4)[nH]c3C[C@H]2CN1C(=O)c1ccccc1`, the values for the composite z-score in assay [1] and in assay [2] were 0.282 (inactive) and 0.659, respectively. The z-score in assay [3] was -0.0756; in assay [4] it was -1.8 (inactive); in assay [5] it was 1.1 (inactive); in assay [6], 1.21 (inactive).
As for `CCOC(=O)[C@@H]1[C@@H]2C(=O)N(CC)C(=O)[C@@H]2C[C@@H]1Sc1ccccc1`, the figures for the composite z-score in assay [1] and in assay [2] were -0.266 (inactive) and 0.313, respectively. For the same compound, the z-score is -0.555 in assay [3], -4.73 (inactive) in assay [4], 0.899 (inactive) in assay [5] and 0.647 (inactive) in assay [6].
On to `CCN(CC)c1ccc(N2CC=CC34O[C@@H]5/C=C\CCC(C)OC(=O)C5[C@H]3C(=O)N(CCO)[C@@H]4C2=O)cc1` (stereo partly specified), for which the composite z-score in assay [1] was 1.27 (inactive); in assay [2], 0.461. In addition, the z-score in assay [3] was -1.23; in assay [4], -5.86 (inactive); in assay [5], 0.695 (inactive); in assay [6], 0.21 (inactive).
`CCCC[C@@H]1C[C@H]1[C@@H](NC(=O)c1cccnc1)c1ccc(-c2ccccc2)cc1`: the composite z-score is -0.414 (inactive) in assay [1] and -0.0356 in assay [2]. In addition, the z-score in assay [3] was -0.814; in assay [4], -3.43 (inactive); in assay [5] it was 0.577 (inactive); in assay [6], 0.452 (inactive).
For `CCOC(=O)C[C@H]1[C@H](OC(=O)c2ccc(-c3ccccc3)cc2)[C@@H](NC(=O)c2ccc3ccccc3c2)c2cc(OCCCO)ccc2N1C(=O)c1ccc2ccccc2n1`, the composite z-score in assay [1] is 0.0454 (inactive); in assay [2] it was 0.338. The z-score is 0.563 in assay [3], -1.16 (inactive) in assay [4], -0.361 (inactive) in assay [5] and -0.561 (inactive) in assay [6].
For the compound `O=C1OCCC=C[C@H]2OC34C=CCN(c5ccc(Cl)cc5)C(=O)[C@H]3N(CCCCCO)C(=O)[C@@H]4C12` (stereo partly specified), the composite z-score was 0.445 (inactive) in assay [1] and -0.342 in assay [2]. For the same compound, the z-score was 0.684 in assay [3], -5.82 (inactive) in assay [4], 0.578 (inactive) in assay [5] and 0.434 (inactive) in assay [6].
With `CC(C)CNC(=O)[C@@]1(c2ccc([N+](=O)[O-])cc2)CC(=O)N(C2CCCCC2)[C@@H]1c1ccc(CO)cc1I`, the composite z-score in assay [1] was 0.551 (inactive); in assay [2], 0.792. Further, the z-score in assay [3] is -0.923; in assay [4], -4.89 (inactive); in assay [5] it was 0.093 (inactive); in assay [6], -0.208 (inactive).
On to `COc1ccc([Si](C)(C)[C@@H]2[C@@H](CC(=O)N3CCC[C@H]3CO)O[C@]3(C(=O)N(Cc4ccc(N5C(=O)c6cccc7cccc5c67)cc4)c4ccccc43)[C@H]2C)cc1`, for which the composite z-score in assay [1] is 0.353 (inactive); in assay [2], 0.792. Moreover, the z-score in assay [3] was -2.09; in assay [4], -3.19 (inactive); in assay [5] it was 0.48 (inactive); in assay [6], 0.451 (inactive).
As for `COc1ccc(CCNC(=O)[C@@]2(Sc3ccc(C)cc3)CC(=O)N(Cc3cc(C(F)(F)F)cc(C(F)(F)F)c3)[C@@H]2c2ccc(CO)cc2I)cc1`, the composite z-score in assay [1] is 0.439 (inactive); in assay [2] it was 0.858. For the same compound, the z-score in assay [3] is 0.725; in assay [4] it was -2.57 (inactive); in assay [5], 0.261 (inactive); in assay [6], 0.688 (inactive).
Take `COc1cc(CO)cc(I)c1O[C@H]1C=C(C(=O)NCCO)C[C@@H](NCc2ccccc2F)[C@@H]1O`: the results for the composite z-score in assay [1] and in assay [2] were -0.346 (inactive) and 0.481, respectively. In addition, the z-score is -2.98 in assay [3], -7.62 (inactive) in assay [4], -0.24 (inactive) in assay [5] and 0.959 (inactive) in assay [6].
`Cc1ccc(S[C@]2(C(=O)O)CC(=O)N(Cc3ccccc3Cl)[C@@H]2c2ccc(CO)cc2)cc1`: the figures for the composite z-score in assay [1] and in assay [2] were 0.084 (inactive) and -0.0477, respectively. Besides, the z-score is -1.34 in assay [3], -2.09 (inactive) in assay [4], -0.181 (inactive) in assay [5] and -0.207 (inactive) in assay [6].
Turning to `O=C1NC(=O)C2C1C=CC(C(O)c1c(F)cccc1Cl)N2Nc1ccccn1` (stereo unspecified), the composite z-score in assay [1] is 0.49 (inactive); in assay [2] it was 0.833. The z-score in assay [3] was -0.362; in assay [4] it was -2.19 (inactive); in assay [5] it was 0.578 (inactive); in assay [6], 0.135 (inactive).
